Consider 41 compounds from paper PMC4336329 (PLoS ONE, 2015).

SMILES strings stand for the structures. The campaign covered roughly 310,000 compounds. About 14,000 (4.5%) showed an effect of 50% or more. The effect is printed as a negative number. Only a selection was taken, and strong results are over-represented in it overall.
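Note: peak tail current of the secondary pulse compared with the same well before compound.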

This test deals with human ether-à-go-go-related gene (hERG) potassium channel (human, UniProt Q12809). The test is described as follows: primary screen, population patch clamp on CHO cells stably expressing hERG; higher = less effect of the substance.
human ether-à-go-go-related gene (hERG) potassium channel, sequence (Q12809 whole entry, looked up): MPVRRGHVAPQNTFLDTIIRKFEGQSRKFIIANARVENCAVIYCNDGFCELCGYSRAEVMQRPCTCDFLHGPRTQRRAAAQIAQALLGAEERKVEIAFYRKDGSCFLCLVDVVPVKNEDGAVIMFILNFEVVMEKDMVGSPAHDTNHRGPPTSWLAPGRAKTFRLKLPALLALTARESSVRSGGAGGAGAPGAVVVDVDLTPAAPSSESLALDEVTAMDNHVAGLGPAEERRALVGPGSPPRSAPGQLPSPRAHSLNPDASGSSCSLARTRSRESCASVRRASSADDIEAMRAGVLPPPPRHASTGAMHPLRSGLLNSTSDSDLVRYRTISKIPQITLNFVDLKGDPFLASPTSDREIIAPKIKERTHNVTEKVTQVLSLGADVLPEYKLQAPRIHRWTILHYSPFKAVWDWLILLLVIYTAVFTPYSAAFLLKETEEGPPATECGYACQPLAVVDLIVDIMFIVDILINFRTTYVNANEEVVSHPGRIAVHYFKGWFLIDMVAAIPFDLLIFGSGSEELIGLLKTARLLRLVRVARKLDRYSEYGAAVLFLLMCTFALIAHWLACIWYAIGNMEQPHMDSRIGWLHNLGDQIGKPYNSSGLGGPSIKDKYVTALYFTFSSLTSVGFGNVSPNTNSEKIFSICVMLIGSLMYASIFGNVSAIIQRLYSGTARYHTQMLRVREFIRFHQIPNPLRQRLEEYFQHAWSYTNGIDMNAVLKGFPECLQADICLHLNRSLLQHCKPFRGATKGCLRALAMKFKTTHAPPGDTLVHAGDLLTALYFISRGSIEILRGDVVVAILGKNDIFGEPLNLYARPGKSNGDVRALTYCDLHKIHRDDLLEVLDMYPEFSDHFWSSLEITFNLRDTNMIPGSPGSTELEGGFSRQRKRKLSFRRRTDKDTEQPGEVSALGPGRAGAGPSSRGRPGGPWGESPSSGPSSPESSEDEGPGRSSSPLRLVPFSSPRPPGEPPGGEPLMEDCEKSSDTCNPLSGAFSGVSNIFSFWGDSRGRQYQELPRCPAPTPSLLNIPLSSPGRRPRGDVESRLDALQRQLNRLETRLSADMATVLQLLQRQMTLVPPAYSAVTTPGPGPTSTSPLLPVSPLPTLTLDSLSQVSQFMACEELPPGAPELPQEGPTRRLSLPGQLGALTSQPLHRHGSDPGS
In the case of `N#Cc1nc(-c2ccc(OCc3ccccc3)cc2)oc1NCCCn1ccnc1`, the “hERG current change (%, negative = inhibition) at 10uM” value worked out at -1.96%.
For `COc1cc(/C=C/c2nc(N)nc(-c3ccccc3O)n2)cc(OC)c1OC` the value was -3.86%; for `CCc1nn(CCCC(=O)N2CCC(C)CC2)c(=O)c2cc3occc3n12`, -2.71%.
Next, `COC(=O)c1ccc(CN2CCN(Cc3ccccc3)C(CCO)C2)cc1` (centres unmarked): -16.5%.
Take `O=C(NCCCN1CCCC1=O)C1CCN(S(=O)(=O)c2c(Cl)cccc2Cl)CC1`: the “hERG current change (%, negative = inhibition) at 10uM” value is given as -0.379%.
Next, `COC(=O)c1ccccc1NC(=O)Cn1c(=O)n(CCC(=O)NC2CCN(Cc3ccccc3)CC2)c(=O)c2ccccc21`: -34.8%.
For `C=CCNC(=O)c1ccc(N(Cc2ccc(Cl)cc2)S(C)(=O)=O)cc1` the value was -33.5%; for `O=C(/C=C/c1cccc([N+](=O)[O-])c1)NCCSCc1c(Cl)cccc1Cl`, -11.9%.
Take `O=C(NCCc1cccc(C(F)(F)F)c1)C1CCC(=O)N(C2CC2)C1` (centres unmarked): the “hERG current change (%, negative = inhibition) at 10uM” value is on record as 3.12%.
Next, `COC(=O)c1ccc(NC(=O)c2ccccc2N(C)S(=O)(=O)c2ccccc2)cc1`: 16.3%.
For `COc1cccc(CN2CCCC(C(=O)c3ccccc3SC)C2)c1O` (centres unmarked) the value was -77.5%.
Consider `CCOC(=O)N1CCN(C(=O)c2ccc(CS(=O)(=O)c3ccc(OC)cc3)o2)CC1`, for which the “hERG current change (%, negative = inhibition) at 10uM” value stood at -16%.
For `Cn1cc(CN2CCCC(C(=O)c3ccc(-c4ccccc4)cc3)C2)cn1` (centres unmarked) the value was -34.4%; for `CS(=O)(=O)c1ccc(-c2cc(Br)sc2-c2ccc(F)cc2)cc1`, 16.4%.
Next, `O=c1[nH]c(=O)n(Cc2ccc(F)cc2)c(O)c1C=NCC1CCCO1` (centres unmarked): -13%.
With `COc1ccc(NC(=O)CC(C)C)c([N+](=O)[O-])c1`, the “hERG current change (%, negative = inhibition) at 10uM” value is -0.754%.
For `CC(C)c1cccc(C(C)C)c1OC(=O)[C@H]1OC(C(C)(C)C)=C[C@@H]1c1ccccc1` the value was -6.97%; for `O=C(Nc1cccnc1)/C(N=Nc1c(Cl)cccc1Cl)=C(\O)c1ccccc1`, 18.8%.
For `CCCCN(C)CCNC(=O)CCn1nc(-c2ccc(C)cc2)ccc1=O` the value was -83.4%.
In the case of `O=C(NCCCN1CCOCC1)c1sc2ccccc2c1Cl`, the “hERG current change (%, negative = inhibition) at 10uM” value stood at -9.81%.
Next, `CCn1cc(CNC(=O)/C=C/c2ccc([N+](=O)[O-])cc2)cn1`: -33.6%; `COc1ccc(S(=O)(=O)N(C)c2ccc(C(=O)NC3CCCC3)cc2)cc1`: -83.7%; `NC(=O)c1cccnc1Oc1cccc(Cl)c1`: 11.8%.
For the compound `Cc1ccc(Nc2ncnc(N)n2)cc1`, the “hERG current change (%, negative = inhibition) at 10uM” value is reported as 9.24%.
For `CN(CC(O)COC(c1ccccc1)c1ccccc1)C1CCCCC1` (centres unmarked) the value was -68.4%; for `COc1ccc(OC)c(NC(=O)c2ccc(CN3CCc4ccccc4C3)cc2)c1`, 3.78%; for `O=C(NCCCn1ncc2ccccc21)c1cc(COc2c(F)cccc2F)on1`, 6.73%.
As for `Nc1ccccc1Nc1ccncc1[N+](=O)[O-]`, the “hERG current change (%, negative = inhibition) at 10uM” value turned out to be 20%.
For `Cc1ccnc(NC(=O)CCC(=O)N(CC(=O)NC(C)(C)C)c2ccc3c(c2)OCCO3)c1`, the “hERG current change (%, negative = inhibition) at 10uM” value is reported as 17.8%.
With `O=C(O)c1ccc(NNC(=S)Nc2cc(C(F)(F)F)ccc2Cl)cc1`, the “hERG current change (%, negative = inhibition) at 10uM” value is recorded as 19.4%.
As for `COc1ccc(C(=O)C2CCCN(Cc3cccn3-c3ccccn3)C2)c(OC)c1` (centres unmarked), the “hERG current change (%, negative = inhibition) at 10uM” value is listed as -74.6%.
In the case of `Cc1ccc(OCCCCN2CCc3ccccc3C2)c(C)c1.Cl`, the “hERG current change (%, negative = inhibition) at 10uM” value amounted to -34.1%.
Consider `CCOc1cc2c(cc1OCC)-n1cccc1C(c1ccc(C)cc1C)NC2.Cl` (centres unmarked), for which the “hERG current change (%, negative = inhibition) at 10uM” value is given as -0.599%.
For `COc1ccc(C(=O)OCn2nnc3ccccc3c2=O)cc1[N+](=O)[O-]` the value was 13.6%; for `Cc1cccc(OCC(=O)NNC(=O)c2cc3ccccc3oc2=O)c1`, -9.32%.
Turning to `C/C=C/c1ccc(OCC(O)CNCCc2ccc(OC)cc2)c(OC)c1.O=C(O)C(=O)O` (centres unmarked), the “hERG current change (%, negative = inhibition) at 10uM” value is reported as -73.4%.
Take `Cc1nn(C)c(C)c1S(=O)(=O)N(CC(=O)NC1CCCCCC1)c1ccc(C(C)C)cc1`: the “hERG current change (%, negative = inhibition) at 10uM” value is on record as -10.4%.
With `COc1ccc2c(c1)CC/C(=C/c1ccco1)C2=O`, the “hERG current change (%, negative = inhibition) at 10uM” value is 10.7%.
For the compound `Oc1ccccc1N1CCN(C(c2ccccc2)c2ccccc2)CC1`, the “hERG current change (%, negative = inhibition) at 10uM” value is listed as 12.6%.
For `CC(=NCCCn1ccnc1)c1c(O)n(-c2ccccc2)c(=O)[nH]c1=O` the value was 5.91%; for `CCN(CC)CCN(C(=O)c1ccc2ccccc2c1)c1nc2ccc(OC)cc2s1.Cl`, -30%.
